Some test systems named below: PRKD3; PRKG1; PRKG2; PRKX; PRP4; QSK; RAF1; RET; RIOK1; RIOK2; RIOK3; RIPK1; RIPK2; RIPK4; RIPK5; ROCK1; ROCK2; ROS1.
Common to all, as to conditions: concentration: 1 μM, replicates: in singlicate; n = 1
The next assay concerns T1, PRKR.
T1 construct: gene EIF2AK2

A further assay deals with T2, PYK2.
T2 construct: gene PTK2B
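Note: KINOMEscan kinase panel screen.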

In the case of `CC(C)(C)c1ccc(C(=O)Nc2cn3cc(-n4ccnc4)ccc3n2)cc1`, the “%Inh” value in the assay on PRKD3 is 0%; in the assay with PRKG1, 0%; with PRKG2, 7%; in the assay with PRKR, 0%; in the assay on PRKX, 41%; with PRP4, 22%. Moreover, the “%Inh” value in the assay on PYK2 was 8%; in the assay with QSK it was 0%; in the assay with RAF1, 10%; with RET it was 0%; in the assay with RIOK1 it was 0%; with RIOK2, 6%. Also, the “%Inh” value amounted to 0% in the assay on RIOK3; 2% in the assay on RIPK1; 24% in the assay on RIPK2; 0% in the assay with RIPK4; 34% in the assay with RIPK5; 0% in the assay on ROCK1. Moreover, the “%Inh” value in the assay on ROCK2 and with ROS1 was 0% throughout.

On to `CN(c1ccc(F)c(NC(=O)c2cccc(OC(C)(C)C#N)c2Cl)c1)c1ccc2nc(NC(=O)C3CC3)sc2n1`, for which the “%Inh” value in the assay with PRKD3 came to 0%; in the assay on PRKG1, 0%; with PRKG2, 3%; with PRKR, 0%; in the assay on PRKX, 1%; with PRP4, 18%. Moreover, the “%Inh” value was 3% with PYK2; 0% with QSK; 96.1% with RAF1; 100% in the assay with RET; 0% in the assay on RIOK1; 71% in the assay on RIOK2. In addition, the “%Inh” value in the assay on RIOK3 stood at 27%; with RIPK1, 0%; in the assay with RIPK2, 36%; with RIPK4 it was 2%; in the assay on RIPK5, 0%; in the assay with ROCK1 it was 0%. Moreover, the “%Inh” value in the assay on ROCK2 and in the assay with ROS1 was 0% throughout.

As for `Cc1cccc(Nc2nc(N[C@H]3CCCC[C@H]3N)ncc2C(N)=O)c1.Cl` [GSK986310], the “%Inh” value in the assay on PRKD3 worked out at 58%; in the assay with PRKG1, 20%; with PRKG2 it was 0%; in the assay with PRKR, 30%; with PRKX, 25%; in the assay on PRP4, 1%. For the same molecule, the “%Inh” value in the assay on PYK2 is listed as 71%; in the assay on QSK it was 18%; in the assay with RAF1, 3%; in the assay on RET, 76%; in the assay on RIOK1 it was 48%; with RIOK2 it was 42%. Further, the “%Inh” value came to 42% in the assay on RIOK3; 7% in the assay with RIPK1; 2% in the assay on RIPK2; 68% in the assay on RIPK4; 17% in the assay with RIPK5; 85% with ROCK1. In addition, the results for the “%Inh” value in the assay on ROCK2 and in the assay with ROS1 were 82% and 62%, respectively.

Regarding `COC(=O)Nc1nc2ccc(Oc3ccc(CC(=O)Nc4cc(C(F)(F)F)ccc4F)cc3)cc2[nH]1` [GW680903], the “%Inh” value amounted to 18% in the assay on PRKD3; 0% with PRKG1; 0% in the assay with PRKG2; 0% in the assay on PRKR; 2% in the assay with PRKX; 32% in the assay with PRP4. Further, the “%Inh” value in the assay on PYK2 turned out to be 0%; in the assay on QSK it was 0%; with RAF1, 86%; in the assay with RET, 97.7%; in the assay on RIOK1 it was 0%; with RIOK2, 0%. For the same molecule, the “%Inh” value in the assay on RIOK3 is listed as 8%; in the assay on RIPK1, 84%; with RIPK2 it was 48%; with RIPK4, 8%; in the assay on RIPK5 it was 0%; in the assay on ROCK1 it was 31%. In addition, the “%Inh” value is given as 12% with ROCK2 and 0% in the assay with ROS1.

As for `Cc1cc(-c2c(-c3ccc(F)cc3)ncn2CCCN2CCOCC2)nc(N)n1` [SB-222517], the “%Inh” value came out at 0% in the assay on PRKD3; 0% in the assay with PRKG1; 0% in the assay with PRKG2; 16% with PRKR; 0% in the assay with PRKX; 0% in the assay with PRP4. Besides, the “%Inh” value in the assay with PYK2 stood at 10%; in the assay with QSK it was 23%; with RAF1 it was 0%; in the assay with RET, 13%; in the assay on RIOK1, 10%; in the assay on RIOK2 it was 0%. The “%Inh” value in the assay with RIOK3 amounted to 11%; in the assay with RIPK1 it was 0%; in the assay with RIPK2, 0%; in the assay on RIPK4, 14%; in the assay with RIPK5, 11%; in the assay on ROCK1 it was 29%. For the same molecule, the figures for the “%Inh” value in the assay on ROCK2 and in the assay on ROS1 were 0% and 19%, respectively.

As for `Nc1cccc(-c2ccc3c(N)n[nH]c3c2)c1` [GSK2193613], the “%Inh” value is 0% in the assay on PRKD3; 20% in the assay with PRKG1; 19% in the assay on PRKG2; 0% with PRKR; 7% with PRKX; 19% in the assay on PRP4. The “%Inh” value worked out at 5% in the assay with PYK2; 0% in the assay on QSK; 0% with RAF1; 5% in the assay on RET; 93.9% with RIOK1; 64% in the assay on RIOK2. Besides, the “%Inh” value in the assay with RIOK3 came out at 55%; in the assay with RIPK1, 0%; in the assay on RIPK2, 0%; in the assay on RIPK4 it was 49%; in the assay on RIPK5, 0%; with ROCK1, 42%. In addition, the results for the “%Inh” value in the assay on ROCK2 and with ROS1 were 48% and 17%, respectively.

Turning to `Nc1ncnc2scc(-c3ccc(NC(=O)Cc4cc(F)ccc4F)cc3)c12.O=C(O)C(F)(F)F` [SB-731254-M], the “%Inh” value in the assay with PRKD3 was found to be 14%; in the assay with PRKG1, 0%; with PRKG2 it was 0%; in the assay with PRKR, 15%; with PRKX, 14%; in the assay on PRP4 it was 26%. The “%Inh” value is on record as 21% in the assay on PYK2; 32% with QSK; 10% in the assay with RAF1; 23% with RET; 0% with RIOK1; 13% in the assay with RIOK2. In addition, the “%Inh” value in the assay on RIOK3 is 1%; with RIPK1, 0%; in the assay with RIPK2, 23%; in the assay with RIPK4, 20%; with RIPK5, 53%; in the assay with ROCK1, 0%. For the same molecule, the entries for the “%Inh” value with ROCK2 and in the assay with ROS1 were 0% and 17%, respectively.

Take `CN1CCN(Cc2ccc(NC(=O)Nc3ccc(N(C)c4ccnc(Nc5ccc(CS(C)(=O)=O)cc5)n4)cc3)cc2)CC1.Cl` [GW827654]: the “%Inh” value in the assay on PRKD3 came out at 0%; in the assay on PRKG1, 0%; in the assay on PRKG2, 0%; in the assay on PRKR it was 0%; in the assay on PRKX, 22%; with PRP4, 33%. Moreover, the “%Inh” value is 88% in the assay on PYK2; 0% with QSK; 0% with RAF1; 100% in the assay with RET; 94.1% in the assay with RIOK1; 100% with RIOK2. Besides, the “%Inh” value in the assay with RIOK3 worked out at 93.4%; with RIPK1, 40%; in the assay on RIPK2, 34%; in the assay with RIPK4, 72%; with RIPK5, 94.9%; in the assay on ROCK1 it was 94.6%. For the same molecule, the “%Inh” value is listed as 99.2% in the assay with ROCK2 and 40% in the assay on ROS1.

For the molecule `COc1cccc(-c2nc(-c3ccccc3)[nH]c2-c2ccncc2)c1` [SB-610250], the “%Inh” value with PRKD3 came to 11%; in the assay on PRKG1 it was 0%; in the assay with PRKG2 it was 0%; with PRKR it was 0%; in the assay with PRKX, 0%; with PRP4, 70%. Also, the “%Inh” value in the assay on PYK2 is 0%; in the assay with QSK it was 8%; in the assay with RAF1 it was 34%; in the assay with RET, 25%; in the assay on RIOK1, 18%; in the assay with RIOK2 it was 0%. Moreover, the “%Inh” value in the assay on RIOK3 turned out to be 0%; in the assay on RIPK1, 0%; in the assay with RIPK2, 75%; with RIPK4, 11%; in the assay on RIPK5, 0%; in the assay on ROCK1 it was 24%. Moreover, the “%Inh” value with ROCK2 is reported as 13%; in the assay on ROS1, 0%.

For the molecule `CCOc1nccc(-c2c(-c3ccc(F)cc3)ncn2C2CCNCC2)n1` [SB-249175], the “%Inh” value in the assay on PRKD3 was 19%; in the assay on PRKG1, 0%; in the assay on PRKG2, 12%; with PRKR, 16%; in the assay with PRKX it was 0%; in the assay on PRP4, 0%. The “%Inh” value with PYK2 stood at 16%; with QSK, 20%; in the assay on RAF1 it was 19%; in the assay on RET it was 32%; in the assay on RIOK1, 44%; in the assay with RIOK2, 24%. Further, the “%Inh” value in the assay with RIOK3 was determined as 42%; with RIPK1 it was 23%; in the assay with RIPK2, 31%; in the assay on RIPK4, 53%; with RIPK5, 8%; with ROCK1, 53%. Besides, the “%Inh” value is 19% with ROCK2 and 11% in the assay with ROS1.

Source of the values: paper PMC5540273 (PLoS ONE, 2017).
